Key:
Experiment in all cases: DAPPL (digital affinity profiling via proximity ligation, sequencing); 10 mM Tris-HCl pH 7.5, 50 mM NaCl, 1 mM DTT, 4% glycerol, room temperature, 30 min; GST-TFs on glutathione beads, 16-mer random dsDNA library, 0.1% formaldehyde crosslink after washing; high values mean tight binding
Details in all cases: protein: recombinant; tags: N-terminal GST; dsDNA, one strand shown
[1] = target: T1, GABPA (Homo sapiens, UniProt Q06546 1-454)
T1 sequence: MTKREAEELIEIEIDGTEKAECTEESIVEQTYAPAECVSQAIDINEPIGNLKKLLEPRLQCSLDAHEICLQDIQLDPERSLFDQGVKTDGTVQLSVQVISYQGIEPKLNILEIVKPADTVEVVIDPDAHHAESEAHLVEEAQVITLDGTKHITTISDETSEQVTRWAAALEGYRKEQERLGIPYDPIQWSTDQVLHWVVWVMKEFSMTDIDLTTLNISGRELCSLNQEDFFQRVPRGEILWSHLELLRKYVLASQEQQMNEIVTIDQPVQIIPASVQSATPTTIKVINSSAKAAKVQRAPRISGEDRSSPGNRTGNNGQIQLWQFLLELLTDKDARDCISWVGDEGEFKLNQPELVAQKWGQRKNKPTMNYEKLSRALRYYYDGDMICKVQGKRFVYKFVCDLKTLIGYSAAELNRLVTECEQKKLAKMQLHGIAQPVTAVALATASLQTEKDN
Method in brief: (§1)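 Sequencing on an Illumina NextSeq500 followed washing, crosslinking with 0.1% formaldehyde, proximity ligation (BsaI/T4 ligase, 1 h, 37 °C) and PCR amplification of pools that had been incubated for 30 min at room temperature with 200 nmole of a random double-stranded 16-mer DNA library in Tris/NaCl/DTT/glycerol buffer. Each pool held DNA-barcoded human transcription factors, expressed in yeast as GST fusions and captured on glutathione beads, plus a tag-only sample. Binding signal is a hexamer's read frequency for a factor divided by its frequency in the tag-only sample.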

[2] = target: T2, EHF (Homo sapiens, UniProt Q9NZC4 1-300)
T2 sequence: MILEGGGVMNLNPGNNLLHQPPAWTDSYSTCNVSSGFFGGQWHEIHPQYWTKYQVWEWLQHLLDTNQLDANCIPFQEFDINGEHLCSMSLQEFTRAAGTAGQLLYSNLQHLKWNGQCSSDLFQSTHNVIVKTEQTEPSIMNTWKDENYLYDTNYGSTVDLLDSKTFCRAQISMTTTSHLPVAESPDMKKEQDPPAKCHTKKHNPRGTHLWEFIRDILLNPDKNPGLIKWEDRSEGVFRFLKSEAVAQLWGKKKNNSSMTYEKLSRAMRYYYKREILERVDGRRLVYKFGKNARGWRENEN
Method in brief: as §1

[3] = target: ETV5 (Homo sapiens, UniProt P41161 1-510)
Method in brief: as §1

[4] = target: ELF4 (Homo sapiens, UniProt Q99607 1-663)
Method in brief: as §1

[5] = target: T3, ELK4 (Homo sapiens, UniProt P28324-2 1-405)
T3 sequence: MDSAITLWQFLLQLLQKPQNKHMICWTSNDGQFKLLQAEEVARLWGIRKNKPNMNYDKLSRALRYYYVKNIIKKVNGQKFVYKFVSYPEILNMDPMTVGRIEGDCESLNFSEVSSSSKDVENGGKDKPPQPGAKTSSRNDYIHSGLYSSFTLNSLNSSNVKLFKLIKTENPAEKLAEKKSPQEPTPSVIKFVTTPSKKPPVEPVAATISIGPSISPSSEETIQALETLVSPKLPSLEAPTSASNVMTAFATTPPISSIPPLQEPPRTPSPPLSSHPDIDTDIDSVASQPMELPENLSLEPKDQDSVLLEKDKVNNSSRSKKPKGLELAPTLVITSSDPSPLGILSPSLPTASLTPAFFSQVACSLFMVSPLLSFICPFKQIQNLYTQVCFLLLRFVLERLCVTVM
Method in brief: as §1

[6] = target: T4, ETV2 (Homo sapiens, UniProt O00321 1-342)
T4 sequence: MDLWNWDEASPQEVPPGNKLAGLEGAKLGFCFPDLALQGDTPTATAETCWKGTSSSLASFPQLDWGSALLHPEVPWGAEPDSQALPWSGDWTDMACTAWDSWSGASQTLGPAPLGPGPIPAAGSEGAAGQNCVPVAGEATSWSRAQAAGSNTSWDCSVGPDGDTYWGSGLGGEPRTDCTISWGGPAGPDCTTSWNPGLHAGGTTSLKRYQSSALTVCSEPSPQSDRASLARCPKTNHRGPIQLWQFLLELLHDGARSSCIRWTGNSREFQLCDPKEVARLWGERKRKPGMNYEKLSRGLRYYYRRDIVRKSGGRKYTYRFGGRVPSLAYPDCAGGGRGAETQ
Method in brief: as §1

[7] = target: T5, ELF3 (Homo sapiens, UniProt P78545 1-371)
T5 sequence: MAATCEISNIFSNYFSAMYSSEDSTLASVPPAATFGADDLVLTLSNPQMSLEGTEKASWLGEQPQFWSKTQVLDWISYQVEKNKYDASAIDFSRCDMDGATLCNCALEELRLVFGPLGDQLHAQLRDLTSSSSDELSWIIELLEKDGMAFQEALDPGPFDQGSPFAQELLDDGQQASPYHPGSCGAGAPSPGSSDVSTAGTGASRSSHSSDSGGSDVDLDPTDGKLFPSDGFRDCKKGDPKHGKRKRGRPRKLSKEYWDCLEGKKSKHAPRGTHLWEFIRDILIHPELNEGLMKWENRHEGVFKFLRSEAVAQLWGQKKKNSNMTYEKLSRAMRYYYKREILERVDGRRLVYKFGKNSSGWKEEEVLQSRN
Method in brief: as §1

[8] = target: ETV1 (Homo sapiens, UniProt P50549 1-477)
Method in brief: as §1

[9] = target: T6, ERF (Homo sapiens, UniProt P50548 1-548)
T6 sequence: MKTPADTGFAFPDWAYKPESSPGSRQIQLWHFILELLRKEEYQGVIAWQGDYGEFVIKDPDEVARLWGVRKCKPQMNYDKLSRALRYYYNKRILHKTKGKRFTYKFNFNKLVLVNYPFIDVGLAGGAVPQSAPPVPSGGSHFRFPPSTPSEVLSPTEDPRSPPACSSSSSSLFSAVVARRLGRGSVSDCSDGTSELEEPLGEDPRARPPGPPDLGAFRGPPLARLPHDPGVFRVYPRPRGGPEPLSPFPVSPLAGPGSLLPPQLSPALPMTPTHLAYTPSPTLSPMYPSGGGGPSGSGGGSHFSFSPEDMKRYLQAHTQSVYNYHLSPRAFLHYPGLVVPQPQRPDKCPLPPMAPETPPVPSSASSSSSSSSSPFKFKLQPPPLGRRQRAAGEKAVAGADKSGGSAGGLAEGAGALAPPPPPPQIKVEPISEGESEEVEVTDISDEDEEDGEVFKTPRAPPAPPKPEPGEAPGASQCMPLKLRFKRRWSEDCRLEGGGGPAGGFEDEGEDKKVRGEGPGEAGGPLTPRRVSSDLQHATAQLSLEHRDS
Method in brief: as §1

[10] = target: T7, ETV7 (Homo sapiens, UniProt Q9Y603 1-341)
T7 sequence: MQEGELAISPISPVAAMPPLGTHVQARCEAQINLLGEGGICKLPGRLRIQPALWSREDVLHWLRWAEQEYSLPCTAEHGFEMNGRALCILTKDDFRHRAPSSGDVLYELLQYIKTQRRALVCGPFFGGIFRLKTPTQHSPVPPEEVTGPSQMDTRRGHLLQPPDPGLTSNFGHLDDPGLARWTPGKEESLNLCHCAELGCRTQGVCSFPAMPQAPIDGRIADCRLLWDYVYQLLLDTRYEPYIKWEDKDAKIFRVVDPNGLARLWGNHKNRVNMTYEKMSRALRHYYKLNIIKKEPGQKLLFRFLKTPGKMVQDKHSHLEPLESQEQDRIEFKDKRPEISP
Method in brief: as §1

[11] = target: T8, ETV3 (Homo sapiens, UniProt P41162-2 1-143)
T8 sequence: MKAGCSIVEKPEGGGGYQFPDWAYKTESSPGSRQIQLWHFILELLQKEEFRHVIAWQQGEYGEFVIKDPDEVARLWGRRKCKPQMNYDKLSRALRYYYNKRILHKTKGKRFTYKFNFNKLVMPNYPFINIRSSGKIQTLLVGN
Method in brief: as §1

[12] = target: ETV6 (Homo sapiens, UniProt P41212 1-452)
Method in brief: as §1

[13] = target: T9, ERG (Homo sapiens, UniProt P11308 1-479)
T9 sequence: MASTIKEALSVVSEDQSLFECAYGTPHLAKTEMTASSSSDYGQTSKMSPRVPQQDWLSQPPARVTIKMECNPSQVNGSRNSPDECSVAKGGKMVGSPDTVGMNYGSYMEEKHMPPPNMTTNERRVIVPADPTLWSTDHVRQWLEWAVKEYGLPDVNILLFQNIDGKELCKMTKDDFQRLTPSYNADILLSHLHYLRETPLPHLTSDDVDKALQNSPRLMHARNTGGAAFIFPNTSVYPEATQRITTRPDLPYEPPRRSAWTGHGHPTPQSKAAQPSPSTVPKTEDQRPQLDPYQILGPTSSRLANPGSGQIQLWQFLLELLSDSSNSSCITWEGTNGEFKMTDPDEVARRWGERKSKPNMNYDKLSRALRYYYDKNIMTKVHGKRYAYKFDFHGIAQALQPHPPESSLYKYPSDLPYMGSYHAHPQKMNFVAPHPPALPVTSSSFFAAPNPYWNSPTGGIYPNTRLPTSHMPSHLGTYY
Method in brief: as §1

[14] = target: SPIB (Homo sapiens, UniProt Q01892 1-262)
Method in brief: as §1

[15] = target: T10, ETV3L (Homo sapiens, UniProt Q6ZN32 1-361)
T10 sequence: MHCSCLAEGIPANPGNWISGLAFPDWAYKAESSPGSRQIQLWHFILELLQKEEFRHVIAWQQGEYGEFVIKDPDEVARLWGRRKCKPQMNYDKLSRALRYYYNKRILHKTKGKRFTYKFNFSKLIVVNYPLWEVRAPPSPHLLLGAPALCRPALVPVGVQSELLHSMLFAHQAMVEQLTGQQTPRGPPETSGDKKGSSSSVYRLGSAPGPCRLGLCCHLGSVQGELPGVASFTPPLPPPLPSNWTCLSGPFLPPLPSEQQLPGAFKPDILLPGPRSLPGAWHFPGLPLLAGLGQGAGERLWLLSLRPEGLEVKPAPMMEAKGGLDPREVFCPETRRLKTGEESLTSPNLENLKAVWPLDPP
Method in brief: as §1

[16] = target: T11, ETS2 (Homo sapiens, UniProt P15036 1-469)
T11 sequence: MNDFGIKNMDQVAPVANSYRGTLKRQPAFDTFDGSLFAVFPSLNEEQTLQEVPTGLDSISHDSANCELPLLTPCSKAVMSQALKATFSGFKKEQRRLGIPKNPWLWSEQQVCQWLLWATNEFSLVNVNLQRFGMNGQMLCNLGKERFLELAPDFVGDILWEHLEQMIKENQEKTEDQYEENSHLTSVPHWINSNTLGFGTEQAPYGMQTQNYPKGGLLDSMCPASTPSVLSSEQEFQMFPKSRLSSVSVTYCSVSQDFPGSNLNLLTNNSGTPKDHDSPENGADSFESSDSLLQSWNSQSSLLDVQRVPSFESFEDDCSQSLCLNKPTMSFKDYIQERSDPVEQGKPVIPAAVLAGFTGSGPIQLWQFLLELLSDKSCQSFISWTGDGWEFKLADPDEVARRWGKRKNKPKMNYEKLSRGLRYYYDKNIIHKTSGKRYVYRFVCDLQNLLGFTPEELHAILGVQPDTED
Method in brief: as §1

[17] = target: T12, SPDEF (Homo sapiens, UniProt O95238 1-335)
T12 sequence: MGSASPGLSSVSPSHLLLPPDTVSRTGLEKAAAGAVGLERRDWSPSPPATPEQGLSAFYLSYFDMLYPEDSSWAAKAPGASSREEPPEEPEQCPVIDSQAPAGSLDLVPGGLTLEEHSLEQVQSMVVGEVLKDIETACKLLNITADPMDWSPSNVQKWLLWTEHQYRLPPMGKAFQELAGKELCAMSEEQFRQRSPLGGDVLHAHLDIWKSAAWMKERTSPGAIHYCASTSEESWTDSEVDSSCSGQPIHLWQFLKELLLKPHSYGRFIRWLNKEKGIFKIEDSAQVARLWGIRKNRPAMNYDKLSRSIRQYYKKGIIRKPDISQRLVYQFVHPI
Method in brief: as §1

Chain of ETV5 (P41161 whole entry): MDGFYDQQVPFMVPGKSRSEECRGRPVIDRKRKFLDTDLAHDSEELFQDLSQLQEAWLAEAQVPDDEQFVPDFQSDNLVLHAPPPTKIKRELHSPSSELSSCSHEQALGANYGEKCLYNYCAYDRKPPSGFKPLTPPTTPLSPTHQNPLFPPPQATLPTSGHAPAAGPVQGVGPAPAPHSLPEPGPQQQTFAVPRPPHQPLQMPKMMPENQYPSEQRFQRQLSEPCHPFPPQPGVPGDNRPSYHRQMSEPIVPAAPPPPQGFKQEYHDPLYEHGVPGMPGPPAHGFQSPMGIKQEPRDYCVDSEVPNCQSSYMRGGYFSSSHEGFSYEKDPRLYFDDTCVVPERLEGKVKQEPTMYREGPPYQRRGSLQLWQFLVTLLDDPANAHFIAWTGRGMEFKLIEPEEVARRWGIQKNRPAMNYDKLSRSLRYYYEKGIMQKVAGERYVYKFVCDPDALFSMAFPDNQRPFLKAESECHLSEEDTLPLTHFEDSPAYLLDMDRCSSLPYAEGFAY
Chain of ETV6 (P41212 whole entry): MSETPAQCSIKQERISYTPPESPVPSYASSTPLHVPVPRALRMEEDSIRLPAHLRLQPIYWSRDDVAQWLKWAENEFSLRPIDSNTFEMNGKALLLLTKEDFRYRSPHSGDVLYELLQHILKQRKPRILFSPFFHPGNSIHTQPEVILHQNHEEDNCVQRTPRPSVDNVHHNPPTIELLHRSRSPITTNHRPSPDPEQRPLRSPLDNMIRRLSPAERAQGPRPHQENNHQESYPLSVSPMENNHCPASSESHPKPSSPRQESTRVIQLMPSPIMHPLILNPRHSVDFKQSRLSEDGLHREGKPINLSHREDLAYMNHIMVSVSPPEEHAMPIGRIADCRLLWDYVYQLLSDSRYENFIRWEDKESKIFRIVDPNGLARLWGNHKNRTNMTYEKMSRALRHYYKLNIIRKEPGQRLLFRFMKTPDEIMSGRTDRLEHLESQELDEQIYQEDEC
Chain of ETV1 (P50549 whole entry): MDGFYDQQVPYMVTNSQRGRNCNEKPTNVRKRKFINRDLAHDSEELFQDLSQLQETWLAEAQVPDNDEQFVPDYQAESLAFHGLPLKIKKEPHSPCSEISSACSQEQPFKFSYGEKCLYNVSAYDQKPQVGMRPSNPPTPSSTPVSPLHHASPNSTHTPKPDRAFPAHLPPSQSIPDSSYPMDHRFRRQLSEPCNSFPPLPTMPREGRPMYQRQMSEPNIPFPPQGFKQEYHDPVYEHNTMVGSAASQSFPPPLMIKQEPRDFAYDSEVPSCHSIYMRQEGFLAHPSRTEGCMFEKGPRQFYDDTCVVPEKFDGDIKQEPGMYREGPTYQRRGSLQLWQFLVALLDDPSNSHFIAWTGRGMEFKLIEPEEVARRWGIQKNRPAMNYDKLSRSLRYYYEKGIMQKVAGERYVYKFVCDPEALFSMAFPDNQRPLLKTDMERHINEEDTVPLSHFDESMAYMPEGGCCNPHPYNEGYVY
Chain of ELF4 (Q99607 whole entry): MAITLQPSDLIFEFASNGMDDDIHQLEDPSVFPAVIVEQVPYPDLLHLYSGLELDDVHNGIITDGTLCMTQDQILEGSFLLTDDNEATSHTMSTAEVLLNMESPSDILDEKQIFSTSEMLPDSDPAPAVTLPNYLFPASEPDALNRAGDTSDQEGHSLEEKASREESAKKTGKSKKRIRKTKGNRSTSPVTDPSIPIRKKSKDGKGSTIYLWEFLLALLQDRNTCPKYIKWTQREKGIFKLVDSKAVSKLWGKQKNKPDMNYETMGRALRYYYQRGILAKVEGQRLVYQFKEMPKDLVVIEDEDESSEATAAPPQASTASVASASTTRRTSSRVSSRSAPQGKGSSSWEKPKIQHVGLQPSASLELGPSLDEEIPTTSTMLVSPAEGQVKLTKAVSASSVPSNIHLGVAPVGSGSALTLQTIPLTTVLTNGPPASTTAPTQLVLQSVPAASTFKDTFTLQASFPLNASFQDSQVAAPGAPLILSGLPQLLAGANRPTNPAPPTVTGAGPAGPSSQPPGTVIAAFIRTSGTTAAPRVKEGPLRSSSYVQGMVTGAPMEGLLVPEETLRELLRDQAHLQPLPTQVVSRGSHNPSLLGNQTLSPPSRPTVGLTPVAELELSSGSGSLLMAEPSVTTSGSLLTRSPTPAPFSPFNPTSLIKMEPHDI
Chain of SPIB (Q01892 whole entry): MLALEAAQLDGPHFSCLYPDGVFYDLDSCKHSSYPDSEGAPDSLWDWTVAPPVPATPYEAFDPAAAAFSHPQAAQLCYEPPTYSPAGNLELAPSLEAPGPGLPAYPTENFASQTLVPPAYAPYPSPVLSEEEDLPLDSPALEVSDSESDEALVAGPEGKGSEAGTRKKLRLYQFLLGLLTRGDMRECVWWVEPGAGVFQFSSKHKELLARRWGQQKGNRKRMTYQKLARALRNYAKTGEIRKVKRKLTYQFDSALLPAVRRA

For AGAAGT, the binding signal [1] was 1.05 fold enrichment (6-mer frequency, TF over GST control), the binding signal [2] was 1.06 fold enrichment (6-mer frequency, TF over GST control) and the binding signal [3] was 1.09 fold enrichment (6-mer frequency, TF over GST control). For the same sequence, the binding signal [4] was 1.06 fold enrichment (6-mer frequency, TF over GST control), the binding signal [5] was 1.16 fold enrichment (6-mer frequency, TF over GST control) and the binding signal [6] was 1.03 fold enrichment (6-mer frequency, TF over GST control). For the same sequence, the binding signal [7] was 1.05 fold enrichment (6-mer frequency, TF over GST control), the binding signal [8] was 1.05 fold enrichment (6-mer frequency, TF over GST control) and the binding signal [9] was 1.05 fold enrichment (6-mer frequency, TF over GST control). The binding signal [10] was 1.13 fold enrichment (6-mer frequency, TF over GST control), the binding signal [11] was 1.01 fold enrichment (6-mer frequency, TF over GST control) and the binding signal [12] was 1.07 fold enrichment (6-mer frequency, TF over GST control).
AGAGCT was tested, and the binding signal [1] was 1.04 fold enrichment (6-mer frequency, TF over GST control), the binding signal [2] was 1.01 fold enrichment (6-mer frequency, TF over GST control) and the binding signal [3] was 1.03 fold enrichment (6-mer frequency, TF over GST control). The binding signal [7] was 1.03 fold enrichment (6-mer frequency, TF over GST control).
AGGATG was tested, and the binding signal [13] was 1.1 fold enrichment (6-mer frequency, TF over GST control), the binding signal [2] was 1.09 fold enrichment (6-mer frequency, TF over GST control) and the binding signal [14] was 1.1 fold enrichment (6-mer frequency, TF over GST control). The binding signal [3] was 1.09 fold enrichment (6-mer frequency, TF over GST control), the binding signal [8] was 1.05 fold enrichment (6-mer frequency, TF over GST control) and the binding signal [15] was 1.06 fold enrichment (6-mer frequency, TF over GST control). For the same sequence, the binding signal [16] was 1.07 fold enrichment (6-mer frequency, TF over GST control), the binding signal [17] was 1.51 fold enrichment (6-mer frequency, TF over GST control) and the binding signal [10] was 1.04 fold enrichment (6-mer frequency, TF over GST control). For the same sequence, the binding signal [11] was 1.13 fold enrichment (6-mer frequency, TF over GST control) and the binding signal [12] was 1.08 fold enrichment (6-mer frequency, TF over GST control).

Source: publication PMC7862700, “An all-to-all approach to the identification of sequence-specific readers for epigenetic DNA modifications on cytosine”
